High-throughput results deposited in PubChem BioAssay by Broad Institute.
esBAF inh: blocks esBAF chromatin remodeling in mouse ES cells; AID 602393; Bmi1-luciferase knock-in reporter, 24 h; 100% = twice the neutral-well signal; 2% of 350,000 active; reporter increase, % at 12.5 µM; in the data active = activation above about 40%; inconclusive = no clear call, values can overlap the other calls;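 also: a rise in the Bmi1 reporter signal indicates esBAF inhibition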
Wnt act: Wnt/beta-catenin pathway activation; Wnt/beta-catenin reporter cell assay, activator, plate reader; activation, % at 9.35 µM; 1.2% of 300,000 active; AID 743398; in the data active = activation above about 30%, passing the limit was not always enough; inconclusive = no clear call, values can overlap the other calls
EBV LMP1 NFkB: reduces LMP1-driven NF-kappaB luciferase signal | inhibition, % at 12.5 µM | 0.69% of 350,000 active | LMP1-induced NF-kappaB luciferase reporter cells, luminescence; in the data active = inhibition above about 41%; inconclusive = no clear call, values can overlap the other calls
MITF act: MITF TRPM1 promoter activation in melanoma cells | SK-MEL-5 TRPM1-promoter luciferase, 24 h; % of positive control, neutral wells = 0 | activation, % at 12.5 µM | 0.75% of 300,000 active;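 active = mean activation of at least 80% with every replicate also reaching 80%; inconclusive = mean reaches 80% but some replicate falls short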
TRPM1 prom inh: MITF TRPM1 promoter inhibition in SK-MEL-5 cells; SK-MEL-5 TRPM1 promoter luciferase, 24 h; inhibition, % at 12.5 µM; 0.83% of 330,000 active;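 active = mean inhibition across replicates of 60% or more, whatever share of single replicates reaches that level; inconclusive = some that reach 60%, reason not given; inactive = mean inhibition across replicates below 60%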
C2C12 statin: suppressors of simvastatin-induced myotoxicity in C2C12 myotubes. AID 602340. ATP luminescence, 48 h; scaled: DMSO 0, geranylgeraniol control 100. rescue of ATP level, % at 7.49 µM. 0.78% of 330,000 active;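 active = mean ATP rescue above about 67%, or every replicate alone reaching that limit, limit read from the data, passing the limit was not always enough; inconclusive = no clear call, values can overlap the other calls; inactive = mean under the limit and some replicate under it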;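 also: myotubes were challenged with 10 µM simvastatin during compound exposure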
Hits are given with their value. Rows were chosen to be rich in hits. Some 4% of all compounds tested hit in one or more screens of this group.

Screening COc1cc(CNc2ncnc3c2ncn3[C@H]2CN(Cc3cccc4ccccc34)C[C@@H](CO)O2)cc(OC)c1OC returned esBAF inh inactive, Wnt act inactive and C2C12 statin 166.
Screening CCOC(=O)c1sc(NC(=O)c2ccc3ncsc3c2)nc1C returned esBAF inh 51, Wnt act inactive, EBV LMP1 NFkB inactive and C2C12 statin inactive.
CC(=O)c1cccc(N(C(=O)CNC(=O)c2ccco2)C(C(=O)NC2CCCC2)c2ccncc2)c1 (stereo not drawn) was read as esBAF inh inactive, Wnt act inactive, EBV LMP1 NFkB inactive, MITF act inactive, TRPM1 prom inh inactive and C2C12 statin inactive.
`Cc1cc(S(=O)(=O)c2ccc([N+](=O)[O-])cn2)ccc1Br` gave Wnt act inactive, EBV LMP1 NFkB 74, MITF act inactive and TRPM1 prom inh 90.
For CSc1ccc(/C=N/NC(=O)c2ccc(C)c(C)c2)cc1 the results were Wnt act inactive, EBV LMP1 NFkB inactive, MITF act inactive and TRPM1 prom inh inactive.
CC(C)CC(=O)N(Cc1ccc(F)cc1)C1CCS(=O)(=O)C1 (stereo not drawn) was read as esBAF inh inactive, Wnt act inactive, EBV LMP1 NFkB inactive, MITF act inactive and TRPM1 prom inh inactive.
For COc1ccc(/C=N/N2C(=O)CSC2=S)cc1 the results were esBAF inh inactive, EBV LMP1 NFkB inactive, MITF act inactive, TRPM1 prom inh inactive and C2C12 statin inactive.
`COc1cccc(NC(=O)c2ccc3c(c2)CCN3S(C)(=O)=O)c1` gave esBAF inh 56, Wnt act inactive, EBV LMP1 NFkB inactive and C2C12 statin inactive.
`COc1cccc(NC(=O)C2CSC3(C)CCC(=O)N23)c1` (stereo not drawn) gave Wnt act inactive, EBV LMP1 NFkB inactive, MITF act inactive and TRPM1 prom inh inactive.
Screening COc1cccc2cc(C(=O)N3CCc4ccccc4C3)c(=O)oc12 returned esBAF inh 77.8, EBV LMP1 NFkB inactive, MITF act inactive, TRPM1 prom inh inactive and C2C12 statin inactive.
For CCOC(=O)c1sc(NC(=O)c2cncc(Br)c2)nc1C the results were Wnt act inactive.
For O=C(O)C1=C2C(=O)Nc3cccc(c32)C2(C1)C(=O)Nc1ccccc12 (stereo not drawn) the results were esBAF inh inactive, Wnt act inactive, EBV LMP1 NFkB inactive and C2C12 statin inactive.
For CNc1ccc(Cl)cc1S(=O)(=O)c1ccccc1[N+](=O)[O-] the results were Wnt act inactive.
For Oc1c(Cl)cc(CN2CCCCC2)c2cccnc12 the results were esBAF inh inactive, EBV LMP1 NFkB 62.9, MITF act inactive, TRPM1 prom inh 64.4 and C2C12 statin inactive.
`O=C(CC1CCCCC1)NCc1ccccn1` gave esBAF inh inactive, Wnt act inactive, EBV LMP1 NFkB inactive, TRPM1 prom inh inactive and C2C12 statin inactive.
CN(C)CCC(=O)N1C/C(=C/c2ccccc2)C(=O)/C(=C\c2ccccc2)C1 was read as Wnt act inactive, EBV LMP1 NFkB 87, MITF act inactive and TRPM1 prom inh 101.
`COC(=O)C(C)n1cnc2c(cnn2-c2ccc(Cl)cc2)c1=O` (stereo not drawn) gave esBAF inh 53.4, EBV LMP1 NFkB inactive, MITF act inactive, TRPM1 prom inh inactive and C2C12 statin inactive.
For COc1ccc(CCN2CCCC(CN(C)C(=O)c3ccoc3)C2)cc1 (stereo not drawn) the results were esBAF inh 62, Wnt act inconclusive, EBV LMP1 NFkB inactive, MITF act inactive, TRPM1 prom inh inactive and C2C12 statin inactive.
Screening CC1(CCC(=O)O)C(=O)CCC2C1CCC1(C)C2CCC1(C)O (stereo not drawn) returned esBAF inh inactive, Wnt act 33.2, EBV LMP1 NFkB inactive, MITF act inactive, TRPM1 prom inh inactive and C2C12 statin inactive.
Cc1ccc(-n2nc(C(=O)NCc3ccc(C)o3)c3c4ccccc4n(C)c3c2=O)cc1 was read as esBAF inh inactive, Wnt act inactive, EBV LMP1 NFkB 49 and TRPM1 prom inh inactive.
`COc1ccccc1-c1cc(C(F)(F)F)nc(N2CCCC2)n1` gave esBAF inh inactive, Wnt act inactive, EBV LMP1 NFkB inactive, MITF act inactive, TRPM1 prom inh inactive and C2C12 statin inactive.
O=C(N/N=C/c1cc(Cl)ccc1O)c1ccncc1 was read as Wnt act inactive, EBV LMP1 NFkB inactive, MITF act inactive and TRPM1 prom inh 62.
`Cc1cc(C(=O)N2CCc3ccccc3C2)no1` gave esBAF inh inactive, Wnt act inactive, EBV LMP1 NFkB inactive, MITF act inactive, TRPM1 prom inh inactive and C2C12 statin inactive.
For O=C(Cn1ncc(Cl)c(Cl)c1=O)NC(=O)NC1CCCCC1 the results were Wnt act inactive, EBV LMP1 NFkB inactive and TRPM1 prom inh 115.
`CN(C)CCNCCCNc1c2ccccc2nc2cccc([N+](=O)[O-])c12` gave Wnt act inconclusive, EBV LMP1 NFkB inactive and TRPM1 prom inh 103.
COc1ccccc1N1CCN(Cc2cc(Br)c(O)c3ncccc23)CC1 was read as esBAF inh inactive, Wnt act inactive, EBV LMP1 NFkB inactive, MITF act inactive, TRPM1 prom inh 70.8 and C2C12 statin inactive.
Cc1[nH]nc(-c2ccc(O)cc2O)c1Oc1ccccc1 was read as esBAF inh inactive, Wnt act inactive, EBV LMP1 NFkB inactive, MITF act inactive, TRPM1 prom inh inactive and C2C12 statin inactive.
For Cc1ccccc1NC(=O)c1cnn(-c2ccccc2)c1C the results were esBAF inh 75, Wnt act inconclusive, EBV LMP1 NFkB inactive, MITF act inactive, TRPM1 prom inh inactive and C2C12 statin inactive.
C[C@H](CO)N1C[C@H](C)[C@@H](CN(C)C(=O)Nc2cccc3ccccc23)Oc2c(NC(=O)c3cnccn3)cccc2C1=O was read as esBAF inh inactive and C2C12 statin inactive.
`Cc1ccc(-c2nc3ccccc3o2)cc1NC(=S)NC(=O)/C=C/c1ccco1` gave esBAF inh inactive, Wnt act inactive, EBV LMP1 NFkB inactive, MITF act inactive and TRPM1 prom inh inactive.
Screening O=C(O)/C=C/c1cccc(NC(=O)Nc2ccc([N+](=O)[O-])cc2)c1 returned esBAF inh inactive, Wnt act inactive, EBV LMP1 NFkB inactive, MITF act inactive, TRPM1 prom inh inactive and C2C12 statin inactive.
`C[C@@H]1CCCCO[C@H](CN(C)Cc2ccccc2)[C@@H](C)CN([C@H](C)CO)C(=O)c2cc(NS(=O)(=O)c3cccs3)ccc2O1` gave esBAF inh inactive.
`COc1cc(NC(=S)N2CCN(Cc3ccccc3)CC2)cc(OC)c1` gave EBV LMP1 NFkB inactive, MITF act inactive and TRPM1 prom inh inactive.
Cc1ccccc1-c1nc(Cc2ccccc2)no1 was read as esBAF inh 60, Wnt act inactive, EBV LMP1 NFkB inactive, MITF act 118 and TRPM1 prom inh inactive.
`CCCCCCCCC(=O)NNC(=O)c1c(O)c2ccccc2n(CC)c1=O` gave Wnt act inactive, EBV LMP1 NFkB inactive, MITF act inactive and TRPM1 prom inh inactive.
